Source: PubChem BioAssay (National Center for Advancing Translational Sciences (NCATS))
The entries come from a sample that favours hits as a whole.
LmPK inh: LmPK (Leishmania mexicana) enzyme inhibition; Q27686; purified LmPK, Kinase-Glo ATP luminescence, 1 h; Potency, µM (doses to about 57.5 µM), for the others: at the highest dose activity change, negative = inhibition, hits mostly inhibitors; hit rate 0.37% among 290,000; AID 1721; note: potency is the fitted concentration of half-maximal effect; % is set by controls: 0 for no effect and ±100 for the full control effect
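Screened at intermediate enzyme activity to detect both inhibitors and activators: LmPK at 0.1 nM, with a 0.5 nM enzyme column as activation reference. PEP 0.5 mM, ADP 0.1 mM; ATP detected by luminescence after 1 h.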
RE007 growth inh: less growth of the S. pombe RE007 Vpr strain; Potency, µM (highest dose often 92.2 µM), for inactives: top-dose activity change, negative = less growth, usual class: inhibitors; S. pombe RE007 Vpr strain, BacTiter-Glo ATP luminescence, 24 h; hit rate 0.21% among 360,000; active = well fitted falling curve with a large enough effect; inconclusive = small, poorly fitted or top-dose-only effect; inactive = no such curve, though single readings can be large or run the other way; note: potency is the fitted concentration of half-maximal effect; % is set by controls: 0 for no effect and ±100 for the full control effect; nearly all actives have a fitted effect of over 50% in size
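Fission yeast strain RE007, carrying one chromosomally integrated HIV-1 vpr copy, was seeded at OD 0.01 in PMG+AL medium with 23 nL pinned compound. After 24 h at 30 °C and 99% humidity, viability was read by BacTiter-Glo luminescence.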
Shiga toxin inh: blocks Shiga toxin action in Vero cells | hit rate 9.2% among 290,000 | inhibition, % at 38.7 µM | Vero cells, Shiga toxin protein synthesis inhibition reporter; in the data active = inhibition mostly above about 28%, no sharp cut-off; inactive = mostly below about 43%; note: 0% is about no effect
Cycloheximide cs: affects cycloheximide protein synthesis inhibition readout, counter-screen | hit rate 12% among 300,000 | max response, % | AID 2314 | cell reporter, cycloheximide protein synthesis inhibition counterscreen; in the data active = max response mostly above about 13%, no sharp cut-off; inactive = mostly below about 14%; note: read at 38.3 µM for the half of the compounds with a filed dose; 0% is about no effect
Giardia FBPA inh-1: Giardia lamblia aldolase inhibition; Potency, µM (highest dose often 59.6 µM), without a hit: at the highest dose activity, negative = inhibition, usual class: inhibitors; AID 2451; hit rate 0.71% among 290,000; purified Giardia FBPA; A8B2U2; note: potency is the fitted concentration of half-maximal effect; % is set by controls: 0 for no effect and ±100 for the full control effect; nearly all actives have a fitted effect of over 55% in size
Target sequence (A8B2U2 whole entry, looked up): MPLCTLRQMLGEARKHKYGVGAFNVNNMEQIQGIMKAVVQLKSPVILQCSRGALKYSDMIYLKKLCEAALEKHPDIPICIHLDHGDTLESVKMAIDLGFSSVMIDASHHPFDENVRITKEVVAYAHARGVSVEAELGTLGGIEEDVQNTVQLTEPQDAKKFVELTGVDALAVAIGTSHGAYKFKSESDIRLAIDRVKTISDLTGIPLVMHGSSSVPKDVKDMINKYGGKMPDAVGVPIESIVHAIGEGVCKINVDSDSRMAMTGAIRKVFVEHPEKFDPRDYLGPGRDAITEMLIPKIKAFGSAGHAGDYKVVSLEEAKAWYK
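Giardia FBPA (40 nM reagent) was preincubated 10 min at RT with compound (up to 57.5 uM final), then substrate plus GAPDH/TPI/NAD/arsenate coupling system with diaphorase/resazurin was added; resorufin fluorescence (525/598 nm) was read after 20 min.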
Tb PYK inh: T. brucei pyruvate kinase inhibition; TbPYK enzyme, Kinase-Glo Plus ATP luminescence, 45 min; AID 624173; Potency, µM (doses to about 76.8 µM), inactives show at the top dose activity, negative = inhibition, most hits filed as inhibitors; hit rate 0.12% among 410,000; note: potency is the fitted concentration of half-maximal effect; % is set by controls: 0 for no effect and ±100 for the full control effect; nearly all actives have a fitted effect of over 50% in size
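Enzyme and substrate buffer are dispensed first and compound is pin-transferred. ADP at 130 uM final then starts the reaction, which runs 45 min at room temperature. Detection reagent is added for 10 min before luminescence is imaged.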
Giardia growth: blocks growth of Giardia lamblia trophozoites | hit rate 5% among 1,500 | Giardia lamblia trophozoite growth inhibition | AID 2785 | Potency, µM (doses to about 57.5 µM), inactives show top-dose activity change, negative = inhibition, usual class: inhibitors | shares compounds with Giardia FBPA inh-1;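 note: potency is the fitted concentration of half-maximal effect; trophozoites exposed to compound for 48 h at 37 °C; % is set by controls: 0 for no effect and ±100 for the full control effect; nearly all actives have a fitted effect of over 70% in size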
Mammal cell tox: toxic to mammalian cells in Giardia aldolase counter-screen; hit rate 4% among 1,500; shares compounds with Giardia FBPA inh-1; Potency, µM (titrated, usually from 57.5 µM), for the others: at the highest dose viability change, negative = toxicity, actives largely listed as inhibitors; mammalian cell viability counter-screen, qHTS;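 note: Chinese hamster ovary cells used as mammalian cytotoxicity surrogate; viability measured as cellular ATP by luminescence; potency is the fitted concentration of half-maximal effect; compound exposure lasted 48 h before reading; % is set by controls: 0 for no effect and ±100 for the full control effect; nearly all actives have a fitted effect of over 60% in size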
Giardia FBPA inh-2: confirmation of Giardia fructose-bisphosphate aldolase inhibitors. shares compounds with Giardia FBPA inh-1. purified Giardia aldolase enzyme activity, qHTS. Potency, µM (series often up to 57.5 µM), for inactives: at the top dose activity change, negative = inhibition, most hits filed as inhibitors. hit rate 5% among 1,500. AID 2787; note: potency is the fitted concentration of half-maximal effect; % is set by controls: 0 for no effect and ±100 for the full control effect; nearly all actives have a fitted effect of over 45% in size
Rabbit aldolase: selectivity test for Giardia aldolase inhibitors: rabbit aldolase | shares compounds with Giardia FBPA inh-1 | Rabbit muscle FBPA enzyme inhibition, selectivity counter-screen | Potency, µM (top dose mostly 57.5 µM), for the others: at the top dose activity, negative = inhibition, usual class: inhibitors | hit rate 4% among 1,500 | AID 2794; note: potency is the fitted concentration of half-maximal effect; % is set by controls: 0 for no effect and ±100 for the full control effect; nearly all actives have a fitted effect of over 60% in size
Target sequence (P00883 whole entry, looked up): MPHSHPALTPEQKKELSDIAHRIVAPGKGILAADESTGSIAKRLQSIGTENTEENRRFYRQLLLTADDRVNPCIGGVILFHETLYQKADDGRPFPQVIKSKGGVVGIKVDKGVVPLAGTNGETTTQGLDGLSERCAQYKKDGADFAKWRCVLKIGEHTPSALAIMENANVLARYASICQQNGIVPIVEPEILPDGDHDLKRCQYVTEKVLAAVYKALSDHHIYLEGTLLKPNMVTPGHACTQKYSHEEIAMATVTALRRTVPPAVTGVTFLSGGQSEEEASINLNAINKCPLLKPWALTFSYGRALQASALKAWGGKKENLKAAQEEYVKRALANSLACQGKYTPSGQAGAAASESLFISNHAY
GAPDH coupling: counter-screen for Giardia aldolase inhibitors: GAPDH coupling enzyme; GAPDH coupling enzyme counterscreen, biochemical, qHTS; shares compounds with Giardia FBPA inh-1; hit rate 6% among 1,500; Potency, µM (highest dose often 57.5 µM), without a hit: at the top dose activity change, negative = inhibition, usual class: inhibitors; note: potency is the fitted concentration of half-maximal effect; % is set by controls: 0 for no effect and ±100 for the full control effect; nearly all actives have a fitted effect of over 55% in size
* hit, by the source's call; ? = inconclusive; nt = not tested or not shown; [ ] = another dose, or the depositor's remark. Unless noted, calls come from the whole dose curve; as a rule, active = well fitted curve in the direction sought with a large enough effect; inconclusive = small, poorly fitted or top-dose-only effect, or another doubt; inactive = no such curve, though single readings can be large; an effect the other way counts as inactive or inconclusive.

SMILES | LmPK inh | RE007 growth inh | Shiga toxin inh | Cycloheximide cs | Giardia FBPA inh-1 | Tb PYK inh | Giardia growth | Mammal cell tox | Giardia FBPA inh-2 | Rabbit aldolase | GAPDH coupling
c1ccc(CCN(Cc2ccccc2)C2CCN(C3CCCC3)CC2)cc1 | ? | -16% | -5 | -2 | 20µM* | -29% | 45µM* | -8% | 6% | 1% | 3%
Cc1csc2nc(COc3cccc(NC(=O)c4ccccc4F)c3)cc(=O)n12 | nt | nt | nt | nt | nt | -7% | nt | nt | nt | nt | nt
CCc1ccc(Cc2cnc(NC(=O)C3=NCCN3)s2)cc1 | -1% | -28% | 34 | 16 | 14µM* | 5% | ? | -3% | 10% | 13% | 2%
C[C@H](NC(=O)c1ccccc1)C(=O)Nc1nc(-c2ccccn2)cs1 | -2% | 1% | 19 | 6 | 5.6µM* | -8% | ? | -14% | 1% | -3% | -3%
CC(C)Cn1c(=O)c2sccc2n2c(CCCC(=O)NCCc3ccc(Cl)cc3)nnc12 | nt | nt | nt | nt | nt | 2% | nt | nt | nt | nt | nt
O=C(NC(=S)Nc1ncccn1)c1ccc(F)cc1 | -5% | 10% | 70* | 49* | 6.3µM* | 0% | ? | -8% | 2% | 6% | 11%
O=c1[nH]c(-c2ccccn2)nc(C(F)(F)F)c1Br | 3% | ? | 15 | -3 | ? | 0% | nt | nt | nt | nt | nt
O=C(NCc1ccccc1)c1ccc(/C=N/O)nc1 | -4% | 7% | -8 | -1 | 2% | 9% | nt | nt | nt | nt | nt
O=C(NC(=S)Nc1cccnc1Cl)c1ccc(F)cc1 | 0% | -13% | 83* | 49* | 14µM* | -1% | ? | 12% | 5% | 0% | 12%
O=c1c2sc3ccccc3c2n(Cc2cccc(Cl)c2)c(=O)n1Cc1ccc(F)cc1 | nt | nt | nt | nt | nt | 2% | nt | nt | nt | nt | nt
O=C(N/N=C/c1ccccn1)C(=O)N1CCCCCC1 | -5% | -7% | 1 | -3 | 18µM* | 0% | 20% | 0% | 7% | 1% | 4%
CC1CCN(CCCCOc2ccc(Cl)cc2)CC1 | 2% | 10% | -6 | -2 | ? | 9% | nt | nt | nt | nt | nt
CC(C)(C)c1cc(C(=S)N2CCN(CCO)CC2)cc(C(C)(C)C)c1O | 0% | 18% | -15 | -3 | 10µM* | ? | -4%[10.4 µM] | -4% | -12% | ? | ?
Cc1nc2c(=O)n(C)c(=O)nc-2n(C)n1 | 0% | ? | -3 | -11 | ? | 4% | 5µM* | 16µM* | 4µM* | 4µM* | 2.2µM*
O=C(NCc1ccco1)Nc1ccc2snnc2c1 | 19% | -17% | 17 | 8 | 1% | 2% | nt | nt | nt | nt | nt
Cc1[nH]n(-c2ccc(Cl)cc2)c(=O)c1/C=N/c1nnc(-c2ccccc2)s1 | ? | ? | -4 | 3 | 13% | -15% | nt | nt | nt | nt | nt
Cn1c(-c2ccccc2)cc2ccccc21 | 1% | -9% | 2 | 7 | 0% | -1% | nt | nt | nt | nt | nt
Cc1nc(C(F)(F)F)c(C(=O)N/N=C(\N)c2ccccn2)s1 | -2% | 4% | 12 | 8 | 4.5µM* | -3% | 32µM* | 40µM* | ? | -21% | -26%
S=C(Nc1cccc(Cl)c1)Nc1cccc2cnccc12 | 5% | -35% | 56* | 47* | 0.25µM* | -24% | 12%[38.3 µM] | 10% | ? | ? | 25µM*
CC(=O)N1CCOc2ccc(S(=O)(=O)NC[C@H]3O[C@@H](n4ccc(=O)[nH]c4=O)[C@H](O)[C@@H]3O)cc21 | nt | -17% | nt | nt | nt | 0% | nt | nt | nt | nt | nt
O=C(NC1CC1)c1ccc(COc2ccc(F)cc2)o1 | -5% | 0% | 25 | 14 | -3% | 3% | nt | nt | nt | nt | nt
CC1CCN(S(=O)(=O)c2nnc(NC(=O)c3cccc([N+](=O)[O-])c3)s2)CC1 | 1% | -5% | -9 | 9 | 14µM* | -12% | -3%[10.4 µM] | 2% | 16µM* | 25µM* | 16µM*
CC(C)OC(=O)CC1C(=O)NCCN1C(=S)NC(=O)c1cccs1 (configuration not stated) | -4% | -9% | -5 | -2 | 5.6µM* | ? | 4%[38.3 µM] | -2% | -2% | 4% | -2%
COc1cc(/C=N/NC(=O)c2nnn(-c3nonc3N)c2C(C)C)ccc1O | -13% | -2% | -2 | -12 | nt | 1% | nt | nt | nt | nt | nt
C=CCNC(=S)NN=C1CCC(c2ccccc2)CC1 (configuration not stated) | 5% | 6% | 35 | -2 | 7.9µM* | 0% | 7%[38.3 µM] | ? | -26% | 5% | 2%
SMILES | LmPK inh | RE007 growth inh | Shiga toxin inh | Cycloheximide cs | Giardia FBPA inh-1 | Tb PYK inh | Giardia growth | Mammal cell tox | Giardia FBPA inh-2 | Rabbit aldolase | GAPDH coupling
CC[C@H](C)[C@H](NC(=O)[C@H](C)NC(=O)[C@H](CC(=O)O)NC(=O)[C@H](CO)NC(=O)[C@@H](N)Cc1cnc[nH]1)C(=O)N[C@@H](Cc1ccccc1)C(=O)N[C@H](C(=O)N[C@@H](CCC(N)=O)C(=O)N[C@@H](CCC(N)=O)C(=O)N[C@@H](Cc1ccc(O)cc1)C(=O)N[C@@H](CO)C(=O)N[C@@H](CCCCN)C(=O)N[C@@H](CC(C)C)C(=O)N[C@@H](CC(C)C)C(=O)N[C@@H](C)C(=O)N[C@@H](CCCCN)C(=O)N[C@@H](CC(C)C)C(=O)N[C@@H](C)C(=O)N[C@@H](CC(C)C)C(=O)N[C@@H](CCC(N)=O)C(=O)N[C@@H](CCCCN)C(=O)N[C@@H](Cc1ccc(O)cc1)C(=O)N[C@@H](CC(C)C)C(=O)N[C@@H](C)C(=O)N[C@@H](CO)C(=O)N[C@H](C(=O)N[C@@H](CC(C)C)C(=O)NCC(=O)N[C@@H](CO)C(=O)N[C@@H](CCCNC(=N)N)C(=O)N[C@H](C(=O)N[C@@H](CO)C(=O)N1CCC[C@H]1C(=O)N1CCC[C@H]1C(=O)N1CCC[C@H]1C(N)=O)[C@@H](C)O)[C@@H](C)CC)[C@@H](C)O | nt | nt | -11 | -4 | 0% | nt | nt | nt | nt | nt | nt
NNc1n[nH]c(=S)n1N | 0% | -12% | 63* | 40* | 1.8µM* | -22% | 20%[38.3 µM] | -4% | 16µM* | 18µM* | 18µM*
CCC1(C)Cc2ccccc2-c2nc(NN)[nH]c(=O)c21 (configuration not stated) | 4% | 0% | -4 | -2 | 22µM* | 1% | 23% | 2% | 1% | -23% | -27%
CCC(=O)NNC(=S)NC(=O)c1ccc(C)cc1 | 5% | -22% | 51* | 31* | 18µM* | -5% | ? | -5% | 23% | -1% | 13%
CC(C)n1cnc2c(=S)nc[nH]c21 | -2% | nt | -5 | -2 | 3.2µM* | -13% | 6%[38.3 µM] | -2% | -2% | -20% | ?
COC(=O)CCN(Cc1ccco1)S(=O)(=O)c1ccc(F)cc1Br | nt | nt | 22 | 8 | -7% | nt | nt | nt | nt | nt | nt
Cc1ccc2nc(-c3cccc(NC(=O)c4ccc(Br)o4)c3)oc2c1 | nt | nt | nt | nt | nt | -2% | nt | nt | nt | nt | nt
[N-]=C=C1C(=O)NC(=O)C([n+]2ccc(-c3ccncc3)cc2)C1c1ccccc1C(F)(F)F (configuration not stated) | -1% | -1% | 3 | 1 | 14µM* | -19% | 9%[38.3 µM] | ? | ? | ? | 6.5µM*
Cc1ccc(-n2nc3c(=O)n(C(C)C(=O)NCc4ccc(OC(C)C)cc4)nc(C)c3c2C)cc1 (configuration not stated) | nt | nt | nt | nt | nt | 2% | nt | nt | nt | nt | nt
NC(=O)c1ccc(/C=N/O)nc1 | 2% | -2% | 17 | -3 | 18µM* | -7% | ? | 3% | 3% | 6% | 2%
